Assay results published in PubChem BioAssay (NCATS).
“And” between values parts separate entries of the source, which are not always exact repeats. Equal entries are not always repeated. Results filed as inconclusive are left out. A structure can be active in one record and inactive in another. The source made the active and inactive calls. Calls come from the whole dose curve; as a rule, active = well fitted curve in the direction sought with a large enough effect; inconclusive = small, poorly fitted or top-dose-only effect, or another doubt; inactive = no such curve, though single readings can be large; an effect the other way counts as inactive or inconclusive.

Tests used:
[1] = qHTS assay for measurement of the activity of small molecule inhibitors on Zika virus induced Caspase-3 activity in human astrocytoma cells (AID 1224859)
Summary of the method: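 Luminescent caspase-3/7 read-out (30 min reagent, room temperature) in human SNB-19 cells infected 6 h with ZIKV (2 FFU/cell) after 1 h compound pre-incubation; Data were normalised to uninfected and infected wells.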

[2] = qHTS Screen of the MIPE 4.0 Collection Against Ewings Sarcoma (RDES) (AID 1259252); note: nearly all actives have a fitted effect of over 35% in size; note: potency is the fitted concentration of half-maximal effect
Summary of the method: (§1)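 Here, cells in 5% FBS RPMI were exposed for two days (48 h) to compound dilutions added four hours after plating. ATP-based CellTiter-Glo luminescence measured viability, normalized to vehicle and no-cell blanks.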

[3] = qHTS Screen of the MIPE 4.0 Collection Against Ewings Sarcoma (TC71) (AID 1259253); note: nearly all actives have a fitted effect of over 40% in size; note: potency is the fitted concentration of half-maximal effect
Summary of the method: as §1

[4] = qHTS Screen of the MIPE 4.0 Collection Against Ewings Sarcoma (EW8) (AID 1259255); note: nearly all actives have a fitted effect of over 35% in size; note: potency is the fitted concentration of half-maximal effect
Summary of the method: as §1

[5] = qHTS Screen of the MIPE 4.0 Collection Against Ewings Sarcoma (TC32) (AID 1259256); note: nearly all actives have a fitted effect of over 45% in size; note: potency is the fitted concentration of half-maximal effect
Summary of the method: as §1

[6] = P-glycoprotein substrates identified in KB-3-1 adenocarcinoma cell line, qHTS therapeutic library screen (AID 1346986); note: nearly all actives have a fitted effect of over 60% in size;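 note: potency is the fitted concentration of half-maximal effect; potency is for cytotoxicity meaning loss of cell viability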
Summary of the method: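 KB-3-1 parental cells and P-gp-overexpressing KB-8-5-11 (colchicine omitted during assay) plated at 500 cells/well, dosed in dose-response, incubated 72 h at 37 degree C. CellTiter-Glo luminescence read; KB-8-5-11 also tested with tariquidar.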

[7] = P-glycoprotein substrates identified in KB-8-5-11 adenocarcinoma cell line, qHTS therapeutic library screen (AID 1346987); note: nearly all actives have a fitted effect of over 65% in size; note: potency is the fitted concentration of half-maximal effect
Summary of the method: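 KB-8-5-11: colchicine-selected sub-line of KB-3-1 over-expressing P-gp; assay medium lacked colchicine. 72 h drug exposure at 37 degree C, CellTiter-Glo.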

[8] = NS1 protein of Zika virus - qHTS assay to identify small molecule inhibitors in human HEK 293 cells (AID 1347053); note: nearly all actives have a fitted effect of over 55% in size; note: potency is the fitted concentration of half-maximal effect
Summary of the method: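 Following 20 h seeding, HEK 293 cells took compound, then 1 h later ZIKV MR766 (MOI = 0.5). Incubation ran 24 h at 37 C before TR-FRET detection of NS1; a drop in signal indicates inhibition.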

SMILES	Potency [1]	Potency [2]	Potency [3]	Potency [4]	Potency [5]	Potency [6]	Potency [7]	Potency [8]
O=C(O)c1ccc2c(c1)nc(Nc1cccc(Cl)c1)c1ccncc12	inactive	4.18 µM (active)	4.69 µM (active)	7.43 µM (active)	5.9 µM (active)	5.8 µM (active)	inactive and 14.6 µM (active)	–
CCCCCCCCCC(=O)N[C@@H](Cc1c[nH]c2ccccc12)C(=O)N[C@H](CC(N)=O)C(=O)N[C@@H](CC(=O)O)C(=O)N[C@@H]1C(=O)NCC(=O)N[C@@H](CCCN)C(=O)N[C@@H](CC(=O)O)C(=O)N[C@H](C)C(=O)N[C@@H](CC(=O)O)C(=O)NCC(=O)N[C@H](CO)C(=O)N[C@@H]([C@@H](C)CC(=O)O)C(=O)N[C@@H](CC(=O)c2ccccc2N)C(=O)O[C@@H]1C	inactive	inactive	inactive	inactive	inactive	inactive	inactive	inactive
Cc1nc(Nc2n[nH]c3c2CN(C(=O)N[C@H](CN(C)C)c2ccccc2)C3(C)C)c2sccc2n1	inactive	3.32 µM (active)	1.32 µM (active)	2.64 µM (active)	7.43 µM (active)	–	inactive	–
COC(=O)Nc1nc2ccc(C(=O)c3ccc(F)cc3)cc2[nH]1	inactive	0.743 µM (active)	1.05 µM (active)	0.662 µM (active)	0.372 µM (active)	–	418 nM (active) and 1.03 µM (active)	–
CCOC(=O)C1=C(C)NC2=C(C(=O)CC(C)(C)C2)C1c1ccc(-c2ccccc2)cc1 (configuration not stated)	inactive	26.4 µM (active)	26.4 µM (active)	29.6 µM (active)	23.5 µM (active)	inactive	inactive and 23.1 µM (active)	10.5 µM (active)
CC(C)Nc1cc(C(F)(F)F)cc2nc(NC(=O)c3cccnc3)nn12	inactive	11.8 µM (active)	13.2 µM (active)	inactive	inactive	inactive	inactive	inactive
COCCOc1ccc2c(c1)ncn2-c1ccc2cccc(N3CCC(N)CC3)c2n1	inactive	18.7 µM (active)	14.8 µM (active)	18.7 µM (active)	23.5 µM (active)	–	23.5 µM (active)	–
Nc1cccc(-c2cc3c(Oc4cccc(O)c4)ncnc3[nH]2)c1	inactive	2.35 µM (active)	4.18 µM (active)	3.32 µM (active)	2.96 µM (active)	–	20.9 µM (active)	–
Cc1ccc(NC(=O)C2(c3ccc4c(c3)OC(F)(F)O4)CC2)nc1-c1cccc(C(=O)O)c1	inactive	0.0526 µM (active)	0.0372 µM (active)	0.0469 µM (active)	0.0526 µM (active)	inactive	526 nM (active) and inactive	0.0372 µM (active)
CNC(=O)c1ccc(N2C(=S)N(c3cnc(C#N)c(C(F)(F)F)c3)C(=O)C23CCC3)cc1F	inactive	1.18 µM (active)	2.96 µM (active)	8.33 µM (active)	8.33 µM (active)	inactive	inactive	–
Cc1cc(CN2CCN(c3c(Br)cnc4nc(-c5ccc(N6CCN(C)CC6)cc5)[nH]c34)CC2)no1	inactive	14.8 µM (active)	18.7 µM (active)	0.935 µM (active)	1.18 µM (active)	–	0.92 µM (active)	–
O=C(NCCCNc1nc(Nc2cccc(NC(=O)N3CCCC3)c2)ncc1I)c1cccs1	inactive	13.2 µM (active)	16.6 µM (active)	1.87 µM (active)	2.35 µM (active)	11.6 µM (active)	16.6 µM (active)	–
COc1cc2c(Nc3ccc(NC(=O)c4ccccc4)cc3)ncnc2cc1OCCCN1CCOCC1	inactive	23.5 µM (active)	16.6 µM (active)	1.05 µM (active)	3.32 µM (active)	–	inactive	–
Cc1c(C)n(Cc2ccc(-c3ccccc3C(=O)O)cc2)c2ccc(C(=O)N[C@@H](C)c3ccc([N+](=O)[O-])cc3)cc12	inactive	inactive	inactive	inactive	inactive	–	inactive	–
CNC(=O)CN1CCC(Oc2cc3c(Nc4cccc(Cl)c4F)ncnc3cc2OC)CC1	inactive	0.0148 µM (active)	0.0526 µM (active)	0.105 µM (active)	0.0526 µM (active)	–	inactive	–
CNC(=O)c1ccccc1Nc1nc(Nc2ccc(N3CCOCC3)cc2OC)ncc1Cl	inactive	11.8 µM (active)	1.32 µM (active)	1.48 µM (active)	0.662 µM (active)	–	1.87 µM (active) and 1.64 µM (active)	–
O=C(Nc1nc2cccc(-c3ccc(CN4CCS(=O)(=O)CC4)cc3)n2n1)C1CC1	inactive	16.6 µM (active)	9.35 µM (active)	9.35 µM (active)	8.33 µM (active)	20.6 µM (active)	–	inactive
Cc1cc(Nc2cc(NC(=O)c3c(Cl)cccc3Cl)ccn2)nc(N)n1	inactive	0.332 µM (active)	0.148 µM (active)	0.187 µM (active)	0.264 µM (active)	0.326 µM (active)	935 nM (active) and 1.16 µM (active)	2.35 µM (active)
